Laboratory results taken from PubChem BioAssay (NCATS).
Records with an inconclusive call do not appear. Activity calls are given as the source filed them. Calls follow the shape of the dose curve; as a rule, active = well fitted curve in the direction sought with a large enough effect; inconclusive = small, poorly fitted or top-dose-only effect, or another doubt; inactive = no such curve, though single readings can be large; an effect the other way counts as inactive or inconclusive.

Key:
[1] = target: Single-stranded DNA cytosine deaminase (Homo sapiens) (UniProt Q9GZX7); assay: Validation qHTS assay for inhibitors of Activation Induced Cytidine Deaminase (AID): AID signal (AID 1347429)
Sequence of Single-stranded DNA cytosine deaminase (Homo sapiens) (Q9GZX7 whole entry, looked up): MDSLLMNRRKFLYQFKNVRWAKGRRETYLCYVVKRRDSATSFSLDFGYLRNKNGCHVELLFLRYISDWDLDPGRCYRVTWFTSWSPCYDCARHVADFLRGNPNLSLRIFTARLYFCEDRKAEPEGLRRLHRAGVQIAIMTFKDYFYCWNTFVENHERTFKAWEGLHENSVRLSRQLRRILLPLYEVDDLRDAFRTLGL
In short: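 AID and UDG were combined and compounds added at final up to 114 uM, then DJC20/DJC23 FRET substrate was added for 4 hr at room temperature. NaOH was then added for 30 min before fluorescence was read at 540/590 nm.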

[2] = Primary qHTS for inhibitors of La Crosse Virus (LACV) - induced cell death in SH-SY5Y cells (AID 1508616);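 also: top concentration of the series differs between compounds; higher means more rescue of cells from virus-induced death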
In short: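 Luminescent ATP readout (ATPLite 1step, 5 min room temperature) measured rescue from LACV-induced death after 6 days of infection at 0.01 MOI; normalized to infected DMSO wells and uninfected DMSO wells.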

[3] = target: Calcium and integrin-binding protein 1 (Homo sapiens) (UniProt Q99828); assay: Validation qHTS for Identification of Calcium Integrin Binding protein 1 (CIB1) Competitor (AID 1508618)
Sequence of Calcium and integrin-binding protein 1 (Homo sapiens) (Q99828 whole entry, looked up): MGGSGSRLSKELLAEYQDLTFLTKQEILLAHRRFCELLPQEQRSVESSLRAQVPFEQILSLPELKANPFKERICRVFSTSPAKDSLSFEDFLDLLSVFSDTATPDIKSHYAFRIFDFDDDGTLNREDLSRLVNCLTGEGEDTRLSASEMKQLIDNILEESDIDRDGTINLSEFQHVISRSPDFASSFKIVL
In short: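 Displacement of FITC-alphaIIb peptide (100 nM) from CIB1-GST (1 uM) is monitored by polarization in quantitative HTS format; buffer carries 5 mM CaCl2 and 125 mM NaCl at pH 7.4, incubations are at room temperature.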

[4] = Primary qHTS for small molecule stabilizers of the endoplasmic reticulum resident proteome: Secreted ER Calcium Modulated Protein (SERCaMP) assay (AID 1508630)
In short: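 GLuc-SERCaMP-expressing SH-SY5Y cells, pretreated 16 h with compound, are challenged with thapsigargin to empty ER calcium stores; after 4 h, coelenterazine is added directly to the medium and luminescence is imaged.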

Papain (Carica papaya) = Papain (Carica papaya) (UniProt P00784); assay: Primary qHTS assay for inhibitors of the protease papain (AID 1645873);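 also: papain turnover of Z-FR-AMC read as the AMC fluorescence gain over 10 min; series mostly up to about 50 µM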
Sequence of Papain (Carica papaya) (P00784 whole entry, looked up): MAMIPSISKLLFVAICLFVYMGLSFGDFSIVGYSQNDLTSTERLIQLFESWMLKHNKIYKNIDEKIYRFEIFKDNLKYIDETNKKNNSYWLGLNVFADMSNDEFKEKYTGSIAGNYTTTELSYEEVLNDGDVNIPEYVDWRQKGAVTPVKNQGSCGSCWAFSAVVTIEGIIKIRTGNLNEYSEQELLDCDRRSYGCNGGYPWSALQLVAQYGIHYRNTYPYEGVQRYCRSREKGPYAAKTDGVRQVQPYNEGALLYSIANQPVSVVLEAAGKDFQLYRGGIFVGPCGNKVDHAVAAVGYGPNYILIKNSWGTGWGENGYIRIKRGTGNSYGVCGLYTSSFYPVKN

[5] = target: Calcium and integrin-binding protein 1 (Homo sapiens) (UniProt Q99828); assay: Primary qHTS for Identification of Calcium Integrin Binding Protein 1 (CIB1) Competitor (AID 1508620);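 also: GST tagged CIB1 binding a fluorescein labelled alphaIIb integrin peptide tracer; top concentration of the series differs between compounds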
In short: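 Fluorescence polarization competition: GST-tagged CIB1 (1 uM final) preincubated with compound 15 min at room temperature, then FITC-labelled alphaIIb peptide (100 nM final) added. After 15 min at room temperature, polarization read at Ex 480/Em 540.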

[6] = Primary qHTS for inhibitors of nuclear receptor binding SET domain protein 2 (NSD2) in an isogenic RCH-ACV NSD2 p.E1099K mutant (9B) (AID 1645876); also: nearly all actives have a fitted effect of over 70% in size
[7] = target: Rap guanine nucleotide exchange factor 3 (Homo sapiens) (UniProt O95398); assay: Confirmatory qHTS for antagonist of cAMP-regulated guanine nucleotide exchange factor 3 (EPAC1) (AID 1645880); also: nearly all actives have a fitted effect of over 55% in size
Sequence of Rap guanine nucleotide exchange factor 3 (Homo sapiens) (O95398 whole entry, looked up): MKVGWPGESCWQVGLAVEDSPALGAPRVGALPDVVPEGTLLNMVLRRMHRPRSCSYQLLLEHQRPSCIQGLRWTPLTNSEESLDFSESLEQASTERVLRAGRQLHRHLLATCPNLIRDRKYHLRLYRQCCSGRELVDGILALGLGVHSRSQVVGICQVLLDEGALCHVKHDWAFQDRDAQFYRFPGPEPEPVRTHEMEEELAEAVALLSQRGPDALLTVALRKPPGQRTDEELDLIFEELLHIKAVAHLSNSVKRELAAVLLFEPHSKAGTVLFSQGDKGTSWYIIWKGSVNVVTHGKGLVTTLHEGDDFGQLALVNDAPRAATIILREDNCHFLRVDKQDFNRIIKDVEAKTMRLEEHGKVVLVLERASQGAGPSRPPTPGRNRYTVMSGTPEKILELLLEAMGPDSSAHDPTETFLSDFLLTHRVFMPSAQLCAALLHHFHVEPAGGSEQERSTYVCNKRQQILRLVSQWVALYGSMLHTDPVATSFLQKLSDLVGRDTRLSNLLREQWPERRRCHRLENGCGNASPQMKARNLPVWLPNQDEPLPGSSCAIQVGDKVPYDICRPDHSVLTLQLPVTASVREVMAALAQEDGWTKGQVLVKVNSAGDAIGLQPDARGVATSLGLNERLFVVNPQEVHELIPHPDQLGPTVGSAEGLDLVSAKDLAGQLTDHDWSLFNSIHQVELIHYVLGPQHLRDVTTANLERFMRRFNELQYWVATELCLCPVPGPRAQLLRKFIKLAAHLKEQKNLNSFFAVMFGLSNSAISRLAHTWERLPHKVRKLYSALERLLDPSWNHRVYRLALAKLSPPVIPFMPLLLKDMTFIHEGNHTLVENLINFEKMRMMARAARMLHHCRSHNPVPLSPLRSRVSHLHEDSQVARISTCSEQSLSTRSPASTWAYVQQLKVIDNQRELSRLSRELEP
In short: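 Nucleotide exchange uses 100 nM EPAC1, 250 nM RAP1B-BODIPY-GDP and 50 uM GDP, with compounds in a concentration-titration series. After 5 min at room temperature, fluorescence (480 nm ex/540 nm em) is read every 5 min for 30 min. Data are normalized to control ATA and DMSO.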

[8] = target: Rap guanine nucleotide exchange factor 3 (Homo sapiens) (UniProt O95398); assay: Confirmatory qHTS for agonist of cAMP-regulated guanine nucleotide exchange factor 3 (EPAC1) (AID 1645881);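 also: EPAC1 catalysed release of BODIPY-GDP from Rap1B seen as fluorescence loss; nearly all actives have a fitted effect of over 75% in size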

Measured: Potency

CC1(C)CCC=[N+]1[O-]
inactive: [1] | [2] | [3] | [4] | Papain (Carica papaya)

NCCSSCCN
inactive: [1] | [2] | [3] | Papain (Carica papaya)

Nc1ncnc2c1ncn2[C@@H]1O[C@H](COP(=O)(O)OP(=O)(O)OP(=O)(O)OP(=O)(O)OC[C@@H]2O[C@H](n3cnc4c(N)ncnc43)[C@@H](O)[C@H]2O)[C@@H](O)[C@H]1O
inactive: [1] | [2] | [3] | Papain (Carica papaya)

CCN(CC)c1ncnc2c1ncn2[C@@H]1O[C@H](COP(=O)(O)OP(=O)(O)C(Br)(Br)P(=O)(O)O)[C@@H](O)[C@H]1O
inactive: [1] | [2] | [3] | [4] | Papain (Carica papaya)

CC1OC1P(=O)(O)O (stereo not drawn)
inactive: [1] | [2] | [3] | Papain (Carica papaya)

O=[N+]([O-])c1ccc(CSc2ncnc3c2ncn3[C@@H]2O[C@H](CO)[C@@H](O)[C@H]2O)cc1
inactive: [1] | [2] | [3] | [4] | Papain (Carica papaya)

CC(C)(C=O)Cc1cc(C(C)(C)C)c(O)c(C(C)(C)C)c1
inactive: [1] | [2] | [3] | [4] | Papain (Carica papaya)

CSc1nc(N)c2ncn([C@@H]3O[C@H](COP(=O)(O)OP(=O)(O)OP(=O)(O)O)[C@@H](O)[C@H]3O)c2n1
inactive: [1] | [2] | [3] | [4] | Papain (Carica papaya)

O=C(O)CC1CC(c2ccccc2)=NO1 (stereo not drawn)
inactive: [1] | [2] | [5] | [4] | [6]

OCC1O[C@H](O)C(Cl)C(O)C1O (stereo partly drawn)
inactive: [1] | [2] | [3] | Papain (Carica papaya)

COC(=O)c1c(C)[nH]c(C)c1C(=O)c1ccccc1Cc1ccccc1
not listed: [5] | [6]
inactive: all other assays above
